In article PMC5540273 (PLoS ONE, 2017):

Tested on: SYK
Conditions: concentration: 1 μM, replicates: in singlicate; n = 1
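Note: KINOMEscan kinase panel screen.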

| SMILES | %Inh |
| --- | --- |
| O=c1[nH]cc(-c2ccc(N3CCOCC3)cc2)c2sc(-c3cn[nH]c3)cc12 [GSK2276055] | 0% |
| Cn1cc(-c2ccc3c(c2)CCN3C(=O)Cc2cccc(F)c2)c2c(N)ncnc21 [GSK2603358] | 18% |
| CN1CCN(CCCNc2nccc(-c3c(-c4ccc(F)cc4)nn4cc(C(F)(F)F)ccc34)n2)CC1 [GW621581] | 10% |
| Cc1ccc(C(=O)Nc2ccc(Nc3ccnc4cc(-c5nccs5)ccc34)cc2O)cc1.Cl [GW494702] | 5% |
| CC(C)(C)c1ccc2nccc(Nc3cccc(O)c3)c2c1 [GW856795] | 0% |
| Nc1n[nH]c2cnc(-c3ccccc3)cc12 [SB-642124] | 0% |
| CCc1ccc(-c2ccc3c(c2)-c2c(cnn2C)S(=O)(=O)N3C)cc1 | 0% |
| O=C(Nc1n[nH]c2nc(-c3ccc(O)cc3)ccc12)C1CC1 [SB-710363] | 25% |
| CC(=O)N1CCN(c2ccc(Nc3nccc(-c4sc(C(C)C)nc4-c4cccc(NS(=O)(=O)c5cccc(Cl)c5)c4)n3)cn2)CC1 [GSK1660437] | 61% |
| c1ccc(-c2n[nH]cc2Nc2ccnc3ccccc23)nc1 [GW694077] | 16% |
| Oc1cc(Nc2ccnc3cc(I)ccc23)ccc1F [GW552771] | 19% |
| COc1ccc(Nc2nccc(N3CCC(NC(=O)Nc4cccc(OC)c4)C3)n2)cc1 (centres unmarked) [GSK1379742] | 25% |
| COc1cc(Nc2nccc(-c3c(-c4cccc(NC(=O)c5c(F)cccc5F)c4)nn4ccccc34)n2)cc(OC)c1OC [GSK323521] | 28% |
| c1ccc(-c2cnc3nccnn23)cc1 [AH20685] | 26% |
| C[C@@H](Oc1cc(-n2cnc3cc(-c4ccnc(NCCS(C)(=O)=O)c4)ccc32)sc1C(N)=O)c1ccccc1Cl [GSK907232] | 80% |
| COc1cc(Nc2ncc3c(C)nc(-c4cc5ccccc5[nH]4)n3n2)cc(OC)c1OC [GW869516] | 53% |
| Cl.c1ccc(-c2ccc3c(Nc4ccc5[nH]ncc5c4)ccnc3c2)nc1 [GW440137] | 27% |
| Cl.c1ccc(-c2ccc3c(Nc4ccc5[nH]ccc5c4)ccnc3c2)nc1 [GW440138] | 0% |
| Cl.NC(=O)c1cccc(Nc2nccc(Nc3ccc(Oc4c(Cl)cccc4Cl)c(Cl)c3)n2)c1 [GW659009] | 0% |
| O=C(Nc1ccccc1F)NC1CCN(c2ccnc(Nc3ccc(F)cc3)n2)CC1 [GSK1379800] | 0% |
| COc1ccc(-c2coc3ccc(-c4nnc(SCc5ccc(OC)c(C(F)(F)F)c5)o4)cc23)cc1 | 0% |
| Clc1ccc(-c2nn3ncccc3c2-c2ccnc(Nc3ccc4c(c3)OCCO4)n2)cc1 [GW829116] | 0% |
| CC(C)c1nc(-c2cccc(NS(=O)(=O)c3c(F)cccc3F)c2F)c(-c2ccnc(Nc3ccc(N4CCOCC4)nc3)n2)s1 [GSK2008607] | 85% |
| C[C@@H]1CC[C@@H](C(=O)Nc2ccccc2)CN1c1cc(-c2ccc3c(N)n[nH]c3c2)nc(N)n1 [GSK2286062] | 30% |
| COc1ccc(CNC(=O)NC2CCN(c3ccnc(Nc4ccc(F)cc4)n3)CC2)cc1 [GSK1379788] | 21% |

Tested on: SgK110
Conditions: concentration: 1 μM, replicates: in singlicate; n = 1

| SMILES | %Inh |
| --- | --- |
| c1ccc(Oc2ccc(Nc3ccnc4cc(-c5ccc(CNCCN6CCOCC6)o5)ccc34)cc2)nc1 [GW567145] | 0% |
| Cn1cc(-c2[nH]c3cc(NC(=O)[C@H](N)C4CCCCC4)cc4c3c2C=NNC4=O)cn1 | 92.1% |
| O=C(Nc1cccc(-c2nn3ccccc3c2-c2ccnc(Nc3cccc(F)c3)n2)c1)c1c(F)ccc(F)c1Cl [GSK357952] | 0% |
| Cc1ccc(C)c(NC(=O)NC2CCN(c3ccnc(Nc4ccc(F)cc4)n3)C2)c1 (centres unmarked) [GSK1379720] | 11% |
| O=C(Nc1n[nH]c2cc(-c3ccoc3)ccc12)C1CC1 [SB-738481] | 0% |
| COc1cccc(C(=O)Nc2cccc(Oc3ccc4nc(NC(=O)C5CC5)cn4n3)c2)c1 | 0% |
| Cc1ccc(S(=O)(=O)Nc2ccc(Nc3nccc(Nc4cccc5[nH]ncc45)n3)cc2)cc1 [GSK581271] | 0% |
| CN(C)Cc1ccc(-c2ccc3c(Nc4ccc(Oc5ccccn5)cc4)ccnc3c2)o1 [GW567148] | 0% |
| Nc1ncc(-c2ccc3nccc(-c4ccncc4)c3c2)cc1S(=O)(=O)N1CCOCC1 [GSK1627798] | 0% |
| CC(=O)Nc1nc2cnc(Nc3cc(NC(=O)c4cccc(C5(C#N)CC5)c4Cl)ccc3C)nc2s1 | 19% |
| Cl.Cl.NCC(NC(=O)c1cc(-c2ccccc2)c(-c2ccnc3[nH]ccc23)s1)c1ccccc1 (centres unmarked) [GSK1321561] | 0% |
| COc1cccc(C2=C(Nc3ccc(Cl)c(C(=O)O)c3)C(=O)NC2=O)c1 [SB-390769] | 57% |
| O=c1[nH]cc(-c2ccc(N3CCOCC3)cc2)c2sc(-c3cn[nH]c3)cc12 [GSK2276055] | 0% |
| Cn1cc(-c2ccc3c(c2)CCN3C(=O)Cc2cccc(F)c2)c2c(N)ncnc21 [GSK2603358] | 0% |
| CN1CCN(CCCNc2nccc(-c3c(-c4ccc(F)cc4)nn4cc(C(F)(F)F)ccc34)n2)CC1 [GW621581] | 0% |
| Cc1ccc(C(=O)Nc2ccc(Nc3ccnc4cc(-c5nccs5)ccc34)cc2O)cc1.Cl [GW494702] | 15% |
| CC(C)(C)c1ccc2nccc(Nc3cccc(O)c3)c2c1 [GW856795] | 0% |
| Nc1n[nH]c2cnc(-c3ccccc3)cc12 [SB-642124] | 50% |
| CCc1ccc(-c2ccc3c(c2)-c2c(cnn2C)S(=O)(=O)N3C)cc1 | 0% |

| SMILES | %Inh |
| --- | --- |
| O=C(Nc1n[nH]c2nc(-c3ccc(O)cc3)ccc12)C1CC1 [SB-710363] | 0% |
| CC(=O)N1CCN(c2ccc(Nc3nccc(-c4sc(C(C)C)nc4-c4cccc(NS(=O)(=O)c5cccc(Cl)c5)c4)n3)cn2)CC1 [GSK1660437] | 0% |
| c1ccc(-c2n[nH]cc2Nc2ccnc3ccccc23)nc1 [GW694077] | 0% |
| Oc1cc(Nc2ccnc3cc(I)ccc23)ccc1F [GW552771] | 0% |
| COc1ccc(Nc2nccc(N3CCC(NC(=O)Nc4cccc(OC)c4)C3)n2)cc1 (centres unmarked) [GSK1379742] | 0% |
| COc1cc(Nc2nccc(-c3c(-c4cccc(NC(=O)c5c(F)cccc5F)c4)nn4ccccc34)n2)cc(OC)c1OC [GSK323521] | 0% |
| c1ccc(-c2cnc3nccnn23)cc1 [AH20685] | 0% |
| C[C@@H](Oc1cc(-n2cnc3cc(-c4ccnc(NCCS(C)(=O)=O)c4)ccc32)sc1C(N)=O)c1ccccc1Cl [GSK907232] | 0% |
| COc1cc(Nc2ncc3c(C)nc(-c4cc5ccccc5[nH]4)n3n2)cc(OC)c1OC [GW869516] | 0% |
| Cl.c1ccc(-c2ccc3c(Nc4ccc5[nH]ncc5c4)ccnc3c2)nc1 [GW440137] | 6% |
| Cl.c1ccc(-c2ccc3c(Nc4ccc5[nH]ccc5c4)ccnc3c2)nc1 [GW440138] | 0% |
| Cl.NC(=O)c1cccc(Nc2nccc(Nc3ccc(Oc4c(Cl)cccc4Cl)c(Cl)c3)n2)c1 [GW659009] | 0% |
| O=C(Nc1ccccc1F)NC1CCN(c2ccnc(Nc3ccc(F)cc3)n2)CC1 [GSK1379800] | 0% |
| COc1ccc(-c2coc3ccc(-c4nnc(SCc5ccc(OC)c(C(F)(F)F)c5)o4)cc23)cc1 | 4% |
| Clc1ccc(-c2nn3ncccc3c2-c2ccnc(Nc3ccc4c(c3)OCCO4)n2)cc1 [GW829116] | 11% |
| CC(C)c1nc(-c2cccc(NS(=O)(=O)c3c(F)cccc3F)c2F)c(-c2ccnc(Nc3ccc(N4CCOCC4)nc3)n2)s1 [GSK2008607] | 0% |
| C[C@@H]1CC[C@@H](C(=O)Nc2ccccc2)CN1c1cc(-c2ccc3c(N)n[nH]c3c2)nc(N)n1 [GSK2286062] | 0% |
| COc1ccc(CNC(=O)NC2CCN(c3ccnc(Nc4ccc(F)cc4)n3)CC2)cc1 [GSK1379788] | 0% |
